Bioassay records (PubChem)
Compounds with a hit are over-represented: about 1.7% of the library has one in this group of screens.
GRP78 ERSR act = qHTS for Inducers of the Endoplasmic Reticulum Stress Response (ERSR) in Human Glioma: qHTS; U87-MG GRP78 promoter luciferase reporter, 16 h; Potency, µM, without a hit: at the top dose activation, actives largely listed as activators; hit rate 0.02% among 420,000; further: series mostly up to about 76 µM; % of control where 0% means no effect; nearly all actives have a fitted effect of over 35% in size
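ERSR induction read as luciferase luminescence (Bright-Glo, 10 min at room temperature) in stably transfected human U87-MG glioma cells exposed to compounds for 16 h, using GRP78 as sensor.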
TrxR1 substrate = qHTS Assay for Substrates of Mammalian Selenoprotein Thioredoxin Reductase 1 (TrxR1): qHTS; purified TrxR1 substrate turnover, NADPH consumption readout; Potency, µM (top dose mostly 114 µM), inactives show top-dose activity change, negative = substrate turnover; hit rate 0.01% among 390,000; AID 588456, 2011; further: on the % scale 0 is the no-effect control and ±100 the full control effect; nearly all actives have a fitted effect of over 50% in size
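Rat TrxR1, dispensed at 90 nM, was prereduced with 400 uM NADPH (final) for 5 min at ~22 deg C, then incubated with compound 15 min before 400 uM selenite. A first-read NADPH fluorescence drop versus no-compound background flagged substrates.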
12-LOX inh = Primary qHTS assay for inhibitors of human arachidonate 12S-lipoxygenase (ALOX12): Round 2 | Polyunsaturated fatty acid lipoxygenase ALOX12 (Homo sapiens), P18054 | purified 12hLO, xylenol orange hydroperoxide absorbance | Potency, µM (series often up to 108 µM), without a hit: top-dose activity change, negative = inhibition, hits mostly inhibitors | hit rate 1.1% among 580,000; further: on the % scale 0 is the no-effect control and ±100 the full control effect
Target sequence (P18054 whole entry, looked up): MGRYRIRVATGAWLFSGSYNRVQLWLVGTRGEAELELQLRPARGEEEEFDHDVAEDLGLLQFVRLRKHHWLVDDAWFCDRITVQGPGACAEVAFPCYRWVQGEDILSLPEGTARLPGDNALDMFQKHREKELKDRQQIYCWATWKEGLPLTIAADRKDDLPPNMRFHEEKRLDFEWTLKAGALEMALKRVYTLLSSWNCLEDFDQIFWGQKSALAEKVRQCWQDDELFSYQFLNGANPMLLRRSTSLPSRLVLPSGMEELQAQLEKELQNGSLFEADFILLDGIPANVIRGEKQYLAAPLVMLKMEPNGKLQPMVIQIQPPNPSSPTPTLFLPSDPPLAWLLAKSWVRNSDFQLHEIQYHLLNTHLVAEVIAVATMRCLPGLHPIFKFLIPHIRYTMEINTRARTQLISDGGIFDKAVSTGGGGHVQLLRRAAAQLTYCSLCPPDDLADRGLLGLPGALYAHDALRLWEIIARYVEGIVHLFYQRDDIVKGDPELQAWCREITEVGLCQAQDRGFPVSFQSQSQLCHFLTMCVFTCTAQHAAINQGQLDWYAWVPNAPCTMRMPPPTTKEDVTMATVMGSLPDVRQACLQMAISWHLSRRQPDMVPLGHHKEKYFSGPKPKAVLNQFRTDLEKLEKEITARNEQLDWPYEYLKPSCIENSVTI
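Purified human 12hLO at 150 nM in 25 mM Hepes, 0.01% Triton X-100, pH 7.0, preincubated 15 min at room temperature with compound. Reaction started with 40 uM arachidonic acid, 30 min at room temperature. Hydroperoxide measured by Fe-xylenol orange, 573/405 nm absorbance ratio.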
Anesthetic bind = qHTS Assay for Identification of Novel General Anesthetics. apoferritin/1-aminoanthracene competitive binding, fluorescence. Potency, µM (series often up to 77.5 µM), without a hit: at the highest dose activity change, negative = displacement, actives largely listed as inhibitors. hit rate 0.074% among 350,000; further: on the % scale 0 is the no-effect control and ±100 the full control effect; nearly all actives have a fitted effect of over 20% in size
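Probe: 1-aminoanthracene (50% saturated, PBS). Protein: horse-spleen apoferritin, 10 uM. Incubation: 10 min, room temperature. Detection: 380 nm excitation, 535 nm emission. Analysis: normalized response, four-parameter Hill.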
IDH1 R132H inh = qHTS for Inhibitors of mutant isocitrate dehydrogenase 1 (IDH1): qHTS; Potency, µM (highest dose often 76.6 µM), for inactives: at the highest dose activity change, negative = inhibition, actives largely listed as inhibitors; Isocitrate dehydrogenase [NADP] cytoplasmic (Homo sapiens), O75874; hit rate 0.093% among 390,000; IDH1-R132H enzyme, NADPH consumption, diaphorase/resazurin fluorescence; further: on the % scale 0 is the no-effect control and ±100 the full control effect; nearly all actives have a fitted effect of over 65% in size
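IDH1-R132H (0.5 ug/mL dispensed) in pH 7.5 Tris buffer was preincubated 30 min with compound, then given a substrate mix of 0.016 mM NADPH and 2 mM alpha-KG for 80 min at room temperature; remaining NADPH was read by diaphorase/resazurin fluorescence.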
rTrxR1 inhibitor = qHTS Assay for Inhibitors of Mammalian Selenoprotein Thioredoxin Reductase 1 (TrxR1): qHTS | recombinant rTrxR1, NADPH fluorescence consumption, selenite substrate | hit rate 1% among 390,000 | Potency, µM (series often up to 114 µM), inactives show at the highest dose activity change, negative = inhibition, actives largely listed as inhibitors | Thioredoxin reductase 1, cytoplasmic (Rattus norvegicus), O89049; further: on the % scale 0 is the no-effect control and ±100 the full control effect; nearly all actives have a fitted effect of over 65% in size
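Rat TrxR1 (90 nM in the dispensed reagent) was pre-reduced with 400 uM NADPH for 5 min at room temperature, then incubated with compound for 15 min. After 400 uM selenite was added, NADPH fluorescence (Ex 340/Em 450 nm) was followed for 8 min.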
The depositor's hits bear a star; i = inactive; ? = inconclusive; / = no result given; [ ] = dose if it differs, or a comment. The call rests on the fitted dose curve; in most records, active means well fitted curve in the direction sought with a large enough effect; inconclusive means small, poorly fitted or top-dose-only effect, or another doubt; inactive means no such curve, though single readings can be large; an effect the other way counts as inactive or inconclusive. Potency means the concentration at half of the fitted maximal effect.

SMILES | GRP78 ERSR act | TrxR1 substrate | 12-LOX inh | Anesthetic bind | IDH1 R132H inh | rTrxR1 inhibitor
Nc1nc(-c2ccco2)cs1 | 5% | 5% | -8% | -24% | 3% | -6%
CCn1ccc2cc(NC(=O)c3nn(Cc4ccccc4)c(=O)c4ccccc34)ccc21 | / | / | 144% | / | / | /
COC(=O)c1ccc(=O)c2nc3/c(=C/O)c(O)cc(=O)c3[nH]c12 | -5% | -17% | -11% | -13% | 21% | 56µM*
O=C(CC1CCCO1)NC(c1ccccc1)C1CC1 (centres undefined) | / | / | 11% | / | / | /
C[N+]1(CC(=O)OC2CCCCCCCCCCC2)CCCC1 | -8% | 9%[57.1 µM] | 45µM* | -13% | 6% | 16%[57.1 µM]
COc1ccc(C(=O)NC(=S)Nc2ccc(CN3CCOCC3)cc2)cc1OC | -1% | -4% | 0% | 0% | 8% | ?
N#CC(C#N)=C1C=CC=CN1/C(=C\c1ccco1)C(=O)c1ccccc1 | -14% | -15% | -20% | -21% | 6% | 1.6µM*
Cc1nn(C(C)C(=O)NCCCN2CCCCCC2)c(=O)c2c1sc1ccccc12 (centres undefined) | -4% | 2% | -26% | -20% | 1% | 50µM*
Cc1oc(-c2cccs2)nc1CS(=O)CC(=O)NC1CCCCCC1 (centres undefined) | -1% | 5%[57.1 µM] | 17% | ? | 13% | 5µM*
Cc1ccc(S(=O)(=O)Nc2ccccc2N=Cc2ccc([N+](=O)[O-])cc2[N+](=O)[O-])cc1 | -3% | -6%[57.1 µM] | 25µM* | / | 15% | 1%[11.4 µM]
O=C1Nc2cc(S(=O)(=O)N3CCCC3)ccc2N2CCCC12 (centres undefined) | -3% | -3% | -30% | -14% | 0% | 50µM*
CCOc1ccc(CN2CCCC(COc3ccccc3C(=O)N3CCCC3)C2)cc1 (centres undefined) | / | / | 56% | / | / | /
CCOC(=O)CSC(=S)NC(=O)c1ccc(OC)cc1 | -5% | -2% | ? | 0% | -2% | 22µM*
CC(C)(C)c1ccc(/C=N/c2sc3c(c2C#N)CCCC3)cc1 | / | / | 28µM* | / | / | /
Cc1cccc(C(=O)NC(=S)NCc2ccccc2)c1 | 1% | -18%[57.1 µM] | ? | / | 3% | -77%
NNc1nc2sc3c(c2c(=O)[nH]1)CCc1ccccc1-3 | -6% | -2% | 35µM* | -17% | 0% | -11%
CC1=C(C=O)C(C)(C)CCC1 | / | / | -5%[176 µM] | / | / | /
CN1CCN(c2cc(-c3ccc(N(C)C)cc3)ncn2)CC1 | -2% | / | -21% | -8% | / | /
O=C(CN1CCN(C(=O)c2ccco2)CC1)NCc1ccc(Cl)cc1 | -1% | 10% | ? | -5% | 1% | 14µM*
O=C(NCc1ccccc1)C(=O)N1CCN(C(=O)c2cc3ccccc3[nH]2)CC1 | / | / | 10% | / | / | /
Cc1ccc(C(=O)c2cc(O)c(O)c([N+](=O)[O-])c2)cc1 | -4% | / | 0.054µM* | / | / | /
Cc1cc(/C=C2\SC(=S)NC2=O)c(C)n1-c1cccc(O)c1 | 2% | -12% | 40µM* | 2% | -1% | -19%
COCCn1ccnc1C1CCN(c2cnc3ccccc3n2)CC1 | / | / | 12% | / | / | /
Cc1noc(C)c1-c1nc(N2CCN(C)CC2)c2ccccc2n1 | -3% | / | 18µM* | / | / | /
Cc1ccccc1C(=O)NCCC1=CCCCC1 | / | / | 23% | / | / | /
SMILES | GRP78 ERSR act | TrxR1 substrate | 12-LOX inh | Anesthetic bind | IDH1 R132H inh | rTrxR1 inhibitor
Cc1[nH]n(-c2ccccc2)c(=O)c1/C=N/NC(=O)c1cccc(F)c1 | -1% | -10% | 35µM* | -7% | 6% | -5%
CN(C)Cc1ccccc1-c1cc(Nc2ccccc2)ncn1 | -1% | / | -9% | -4% | / | /
COC(C)c1cccc(-c2cc(NC3CC3)nc(N)n2)c1 (centres undefined) | / | / | 2% | / | / | /
Cc1nn(-c2ccc(C(C)C)cc2)c(C)c1[C@@H]1C=C[C@@H](NC(=S)NC2CCCCC2)C1 | / | / | 40µM* | / | / | /
Cc1cc(C)nc(SCC(=O)c2ccc(O)c(O)c2)n1 | -3% | -9% | 8.9µM* | -7% | -7% | -4%
O=c1c(C(c2ccc(O)cc2)c2c(O)nc3n(c2=O)CCS3)c(O)nc2n1CCS2 | -2% | -7% | 391% | -19% | 18% | 3.2µM*
COc1ccc(Br)c2oc(S)cc(=O)c12 | 3% | 5%[57.1 µM] | 6.3µM* | 4% | -7% | ?
Cc1ccc2[nH]c(=O)c(CN(Cc3ccc4c(c3)OCO4)Cc3nnnn3Cc3ccco3)cc2c1 | 0% | -4%[57.1 µM] | ? | -1% | 2% | 6%[57.1 µM]
c1ccc(OCCNCC2CCCO2)cc1 (centres undefined) | / | / | -14% | / | / | /
Cc1ccc(N/N=C/c2ccc(Cl)c(Cl)c2)cc1 | / | / | 16µM* | / | / | /
CC1(c2ccccc2)N(Cc2ccccc2)C(=O)OC12CCN(Cc1c[nH]c3ccccc13)CC2 (centres undefined) | / | / | 45µM* | / | / | /
